Screen size: about 16,000 compounds; about 5,800 (36%) were called active. Not shown: some 23% with an inconclusive outcome. The list shows a part of the results. Values without a mark were called inactive. Calls come from the whole dose curve; as a rule, active = well fitted curve in the direction sought with a large enough effect; inconclusive = small, poorly fitted or top-dose-only effect, or effect the other way; inactive = no such curve, though single readings can be large or run the other way.

A word on the AC50: it is the concentration giving half of the maximal activity seen.
% is set by controls: 0 for no effect and ±100 for the full control effect.

The target in the assay is Cytochrome P450 2C19 (Homo sapiens) (UniProt P33261). The assay can be described thus: Cytochrome panel assay with activity outcomes. Conditions: recombinant CYP, pro-luciferin dealkylation, luminescence, p450-cyp2c19; series mostly up to 57.1 µM; activity, negative = inhibition: at the top concentration.
Chain of Cytochrome P450 2C19 (Homo sapiens) (P33261 whole entry, looked up): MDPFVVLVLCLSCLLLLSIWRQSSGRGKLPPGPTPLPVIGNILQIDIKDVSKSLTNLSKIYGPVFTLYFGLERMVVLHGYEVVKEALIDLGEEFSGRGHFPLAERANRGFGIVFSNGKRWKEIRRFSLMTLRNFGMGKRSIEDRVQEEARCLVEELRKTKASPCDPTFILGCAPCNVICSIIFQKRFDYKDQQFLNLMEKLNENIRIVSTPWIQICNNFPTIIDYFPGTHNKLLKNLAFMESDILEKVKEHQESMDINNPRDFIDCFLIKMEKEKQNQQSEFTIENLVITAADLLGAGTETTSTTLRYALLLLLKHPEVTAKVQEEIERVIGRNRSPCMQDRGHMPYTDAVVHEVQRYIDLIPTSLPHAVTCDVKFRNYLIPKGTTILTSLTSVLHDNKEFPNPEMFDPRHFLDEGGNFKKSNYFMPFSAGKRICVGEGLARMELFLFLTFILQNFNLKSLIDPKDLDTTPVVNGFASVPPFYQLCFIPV
Regarding `O=C(O)c1ccc(C(=O)c2ccccc2)c(C(=O)O)c1`, the activity, negative = inhibition was 33.3% [at 11.4 µM].
For `O=C(c1cccc(F)c1)N1CCC[C@@]2(CCN(c3ccccc3)C2)C1`, the “activity, negative = inhibition” value was 4.02%.
Turning to `CCOC(=O)c1ccc2nc(C)c(CCC(C)=O)c(Cl)c2c1`, the half-maximal activity concentration (AC50) is 5.62 µM (active).
Consider `CS(=O)(=O)N(CC(=O)Nc1c(F)cccc1F)c1ccc(C23CC4CC(CC(C4)C2)C3)cc1`, for which the AC50 is 11.2 µM (active).
As to `Cc1cnc(CNc2nc(-c3cccnc3)nc3ccccc23)cn1`, the “activity, negative = inhibition” value was -29.8%.
Consider `Cc1ccc(CS(=O)(=O)CCC(=O)NCc2ccccn2)cc1`, for which the “activity, negative = inhibition” value was -22.8%.
For the compound `O=c1[nH]c(=O)n([C@@H]2C[C@H](O)[C@H](CO)O2)cc1C(F)(F)F`, the activity, negative = inhibition is -2.44% [at 25.6 µM].
For `COCc1cc(=O)[nH]c2cc(NC(=O)C(F)(F)F)c(C)cc12`, the AC50 entry was “inactive”.
Turning to `CCOC(=O)c1cc(CC)sc1NC(=O)C(c1ccccc1)c1ccccc1`, the AC50 was 8.91 µM (active).
Take `Cc1cc(C)nc(Nc2ncc(O)n2-c2ccccc2)n1`: the “activity, negative = inhibition” value is -17%.
On to `COc1ccc(N2C(=O)CC(S/C(N)=N/N=C(\C)c3cccs3)C2=O)cc1` (stereo unspecified), for which the AC50 was 7.08 µM (active).
Consider `COC(=O)c1ccc(Oc2nc(N(C)C)nc(N3CCOCC3)n2)cc1`, for which the AC50 was 14.1 µM (active).
`O=C(CSc1nnnn1C1CCCC1)Nc1ccc(F)cc1`: the half-maximal activity concentration (AC50) was 2 µM (active).
For the compound `CC(=O)N1c2ccc(S(=O)(=O)CCC(=O)O)cc2CC1C` (stereo unspecified), the “activity, negative = inhibition” value was -4.88%.
Turning to `COc1cccc(C2C3(C#N)C(N)=NC(OC)(OC)C23C#N)c1` (stereo unspecified), the AC50 is 4.47 µM (active).
The same measure, in the same setting: as for `O=C(CSC1CC(=O)N(CC(c2ccccc2)c2ccccc2)C1=O)Nc1ccc(Cl)cc1` (stereo unspecified), the figure is 1.58 µM (active).
Take `CCN(CC)C(=O)Cn1cc(/C=C(\C#N)C(=O)N2CCN(c3ccccc3)CC2)c2ccccc21`: the AC50 was 2 µM (active).
In the case of `CC1CN(C(=O)c2cc3c(s2)CCC3)CC(C)O1` (stereo unspecified), the half-maximal activity concentration (AC50) is 14.1 µM (active).
Same read-out and setting: as for `COc1ccccc1C(=O)NCCn1cc(SCC(=O)Nc2nnc(C)s2)c2ccccc21`, the figure is 8.91 µM (active); as for `Cc1ccc(C(=O)C(OC(=O)CNS(=O)(=O)c2ccccc2)c2ccccc2)cc1` (stereo unspecified), 10 µM (active).
On to `CC(C)N(CCC(=O)c1ccc2ccccc2c1)Cc1ccccc1`, for which the “activity, negative = inhibition” value was 4.32%.
The same measure, in the same setting: as for `CC(=O)OC[C@H]1O[C@@H](O/N=C(\C)CCN2CCCCc3nc(C)c(C)cc32)[C@H](OC(C)=O)[C@@H](OC(C)=O)[C@H]1OC(C)=O`, the figure is -0.342% [at 11.4 µM].
As for `COc1ccc(C(=O)C(OC(=O)CNC(=O)c2ccco2)c2ccccc2)cc1` (stereo unspecified), the AC50 is 10 µM (active).
Same read-out and setting: with `O=P(Cc1cc[n+]([O-])cc1)(c1ccccc1)c1ccccc1` the figure was 15.8 µM (active); with `COc1ccc2[nH]c(-c3ccccc3)c(CCNC(C)=O)c2c1`, 7.94 µM (active).
`Cc1cccc(NC(=O)Cn2c(=O)oc3ccccc32)c1`: the AC50 is 3.16 µM (active).
As to `Cc1ccccc1-c1cc(-c2ccccc2O)on1`, the half-maximal activity concentration (AC50) is 4.47 µM (active).
As to `CCCCCCCCCCCCCCCC(=O)NC(C)C`, the “activity, negative = inhibition” value was -14.3%.
Consider `COc1ccc(/C=C/C(=O)NCc2cn(C)nc2C)cc1COc1ccc(Br)cc1`, for which the AC50 was 3.98 µM (active).
On to `O=C(NNS(=O)(=O)c1ccc(Cl)cc1)C1CCN(Cc2ccccc2)CC1`, for which the “activity, negative = inhibition” value was -6.45%.
In the case of `C=CCSc1nc(Oc2ccccc2)c2sccc2n1`, the AC50 is 2.24 µM (active).
Consider `Cc1ccc(S(=O)(=O)N[C@H]2COC(=O)C/C=C\[C@H](C)[C@@H](NS(=O)(=O)c3ccc(C)cc3)COC(=O)C/C=C\[C@@H]2C)cc1`, for which the activity, negative = inhibition is 18.4% [at 11.4 µM].
On to `Nc1nc(C(=O)O)c(N=Nc2ccccc2)c(=O)[nH]1`, for which the activity, negative = inhibition was -7.57% [at 11.4 µM].
With `CCCC[C@@H]1C[C@H]1C(NC(=O)c1ccco1)c1ccccc1` (stereo partly specified), the AC50 was 1.26 µM (active).
With `O=C1CC(c2ccc3c(c2)OCO3)Sc2nc3ccccc3n21` (stereo unspecified), the AC50 was 2 µM (active).
On the same count and under the same terms, with `COc1ccc2c(c1)c(=O)oc1c(C)c(OCC(=O)N3CCc4ccccc4C3)ccc12` the figure was 0.398 µM (active).
As for `O=C(O)c1cc2c(cc1S(=O)(=O)O)[C@H]1[C@@H]([C@H]3[C@H]2[C@@]2(Cl)C(Cl)=C(Cl)[C@]3(Cl)C2(Cl)Cl)[C@]2(Cl)C(Cl)=C(Cl)[C@@]1(Cl)C2(Cl)Cl`, the activity, negative = inhibition is -16.5% [at 11.4 µM].
Take `CCCc1c(OCCCOc2ccc(OCC(=O)O)cc2)ccc(CC=O)c1O`: the “activity, negative = inhibition” value was 14%.
As for `N[C@@H](CS(=O)O)C(=O)O`, the “activity, negative = inhibition” value was 3.38%.
Still for that read-out and setting: as for `C#CCCCO/N=C1/C[C@@H](O)[C@@H](O)[C@@H]2[C@H]3C(=O)N(c4ccc(F)cc4F)C(=O)[C@@H]3CC[C@H]12`, the figure is 14.9% [at 11.4 µM].
Consider `COc1ccccc1CN1CCC2(CC1)CCN(S(C)(=O)=O)CC2`, for which the “activity, negative = inhibition” value was -15.7%.
For the compound `COC(=O)[C@@]1(Cc2ccccc2)[C@H]2c3cc(C(=O)N4CCCC4)n(Cc4ccccn4)c3C[C@H]2CN1C(=O)c1ccccc1`, the concentration at half-maximal activity (AC50) was 10 µM (active).
`CC(C)[C@@H](OCc1ccccc1)[C@H](C)/C=N\OC[C@@H](O)[C@@H]1O[C@@H]2OC(C)(C)O[C@@H]2[C@H]1O`: the activity, negative = inhibition is -18.3% [at 11.4 µM].
Consider `Cc1ccc(-c2nn(C)c(=O)c3ccccc23)cc1CNC(=O)Cn1nc(-c2ccccc2)c2ccccc2c1=O`, for which the AC50 is 7.94 µM (active).
Same read-out and setting: with `Cc1ccc(C)c2sc(NC(=O)c3ccc(N4CCCCC4)c([N+](=O)[O-])c3)nc12` the figure was 2.82 µM (active).
As for `CCOC(=O)Cc1csc(NC(=O)c2c(-c3c(Cl)cccc3Cl)noc2C)n1`, the AC50 is 3.55 µM (active).
Regarding `O=C(CSc1nncn1-c1ccccc1)Nc1ccc(N2CCOCC2)cc1`, the “activity, negative = inhibition” value is -29.9%.
In the case of `Nc1cccc(OCc2nc(N)nc(N)c2-c2ccc(Cl)cc2)c1`, the activity, negative = inhibition was -6.77% [at 11.4 µM].
With `Cc1ccc(S(=O)(=O)NCCC(=O)NCc2ccccc2)cc1`, the AC50 was 20 µM (active).
For `N[C@@H](Cc1ccnnc1)C(=O)O`, the “activity, negative = inhibition” value is 35.8% [at 11.4 µM].
Turning to `Cn1c(=O)[nH]c(=O)c2c1nc(CN(Cc1ccccc1)Cc1ccccc1)n2CCN1CCOCC1`, the AC50 was 14.1 µM (active).
Same read-out and setting: with `COc1ccc(CNc2ccnc(-c3c(C)noc3C)n2)c(OC)c1` the figure was 1.58 µM (active).
For `CO/N=C\[C@@H](C)[C@H](OCc1ccccc1)C(C)C`, the activity, negative = inhibition is 2.64% [at 11.4 µM].
For the compound `CC(C)c1ccc2nc3sc(C(=O)N4CCc5ccccc5C4)c(N)c3cc2c1`, the AC50 was 3.55 µM (active).
On the same count and under the same terms, with `CCN(c1ccccc1)S(=O)(=O)c1ccc(NC(=S)NC(=O)c2ccc(Br)o2)cc1` the figure was 8.91 µM (active); with `Cc1cccc(-n2cccc2)c1C#N`, 17.8 µM (active).
With `Cc1ccc(S(=O)(=O)N[C@H]2COC(=O)[C@@H](Cc3ccccc3)NC(=O)[C@@H](C)COC(=O)C/C=C\[C@@H]2C)cc1`, the activity, negative = inhibition was 32% [at 11.4 µM].
Regarding `NNC(=O)CCSc1ccccc1`, the AC50 is 3.98 µM (active).
Regarding `NCC(=O)Nc1ccc(Cl)cc1C(=O)c1ccc[nH]1`, the activity, negative = inhibition was -10.9% [at 11.4 µM].
With `CN(C)Cc1ccccc1-c1nccc(NCc2cccs2)n1`, the “activity, negative = inhibition” value is -9.43%.
On the same count and under the same terms, with `COc1ccc(Br)c2c1C[C@H](C(=O)O)CC2` the figure was 39.7% [at 11.4 µM].
With `O=C(O)Cc1cccnc1`, the activity, negative = inhibition was 9.66% [at 11.4 µM].
Take `COc1cccc(OC)c1OCCCCN1CCCC1`: the “activity, negative = inhibition” value was -25.6%.
Regarding `COc1ccccc1-c1cc(NCc2cnc(C)cn2)ncn1`, the AC50 is 15.8 µM (active).
For the compound `O=S(=O)(c1ccccc1)N1CCCC1c1nc2ccccc2s1` (stereo unspecified), the AC50 was 4.47 µM (active).
Regarding `N/C(CC/C(N)=N/O)=N\O`, the activity, negative = inhibition is 20.3% [at 11.4 µM].
As for `Cc1cnc(CNc2ncnc3ccc(-c4cccc(C#N)c4)cc23)cn1`, the “activity, negative = inhibition” value was -9.68%.
On to `CCC(c1nnnn1CC1CCCO1)N(CCN1CCOCC1)Cc1cc2cc(C)ccc2[nH]c1=O` (stereo unspecified), for which the “activity, negative = inhibition” value is 1.58%.
For `O=c1c2ccccc2nc2n1CCc1c-2[nH]c2ccccc12`, the “activity, negative = inhibition” value was -20.2%.
Still for that read-out and setting: as for `NS(=O)(=O)c1ccc(NC(=O)Nc2cccc3ccccc23)cc1`, the figure is 2.76% [at 11.4 µM].
As for `O=C(O)C(Sc1ccc(Cl)cc1)Sc1ccc(Cl)cc1`, the AC50 was 0.1 µM (active).
Take `COc1ccccc1C1CC(c2c(-c3ccccc3)c3cc(Cl)ccc3[nH]c2=O)=NN1S(C)(=O)=O` (stereo unspecified): the AC50 was 3.16 µM (active).
As for `CCN(CC)CCNC(=O)c1cc(Br)c(N)cc1OC`, the “activity, negative = inhibition” value was -17.9% [at 25.6 µM].
For `CCOCC(=O)Nc1cc(C(=O)Nc2cccc(C)c2C)ccc1Cl`, the “activity, negative = inhibition” value is -20.5%.
As to `C=C[C@@]1(C)CC(=O)[C@@]2(O)[C@@]3(C)[C@@H](O)CCC(C)(C)[C@@H]3[C@H](OC(=O)CCN(C)C)[C@H](OC(C)=O)[C@@]2(C)O1`, the AC50 is 0.251 µM (active).
With `CCCCc1[nH]c(=O)c(C#N)c2c1CCCC2`, the “activity, negative = inhibition” value was -19.7%.
With `O=C(c1cnccn1)N1CCC2(CC1)CCN(c1ncccn1)CC2`, the “activity, negative = inhibition” value was -1.14%.
Take `Oc1ccc(-c2[nH]ncc2-c2ccc(Cl)cc2)c(O)c1`: the AC50 was 0.251 µM (active).
Regarding `CC(C)C(=O)C(C)(C)CCc1ccccn1`, the activity, negative = inhibition was -41.1% [at 11.4 µM].
Turning to `COc1ccc(NC(=O)C2c3cc(OC)c(OC)cc3C(=O)N(C)C2c2cccnc2)cc1OC` (stereo unspecified), the “activity, negative = inhibition” value is -13.1%.
As to `O=C(OC(C(=O)NC1CCCC1)c1ccncc1)C1=Cc2ccccc2OC1` (stereo unspecified), the AC50 was 1.12 µM (active).
As for `COC(=O)C/C=C\[C@@H](C)[C@@H](/C=N\OC[C@@H](O)COCc1ccco1)NS(=O)(=O)c1ccc(C)cc1`, the “activity, negative = inhibition” value is -9.48% [at 11.4 µM].
On to `O=C1[C@H]2[C@H]3[C@H](O)[C@H](O)C/C(=N/OC[C@@H](O)COCc4ccco4)[C@@H]3CC[C@@H]2C(=O)N1Cc1ccc2c(c1)OCO2`, for which the “activity, negative = inhibition” value is -24.6% [at 11.4 µM].
For the compound `O=C(CSc1nnc(COc2ccccc2)n1-c1ccccc1)c1ccccc1`, the AC50 is 3.98 µM (active).
Turning to `O=C(O)c1ccc(NS(=O)(=O)Cc2ccccc2)cc1`, the activity, negative = inhibition was -9.9% [at 11.4 µM].
With `COc1cccc(-c2cncnc2NCc2cccs2)c1`, the AC50 is 0.631 µM (active).
On the same count and under the same terms, as for `COc1ccc(-c2ccc(/C=C3\C(=O)N(c4ccccc4)N=C3c3ccccc3)o2)c([N+](=O)[O-])c1`, the figure is 2.51 µM (active).
On to `Cc1cc2ccc(OC(=O)c3ccc(N=C(N)N)cc3)cc2oc1=O`, for which the activity, negative = inhibition is 13.8% [at 11.4 µM].
`CC(C)=CC(=O)Nc1nnc(C(C)C)s1`: the AC50 was 25.1 µM (active).
For the compound `CSc1nsc(SC)c1C(=O)Nc1ccc(C)cc1`, the AC50 is 8.91 µM (active).
With `CCCCOc1ccc(OC(=O)c2cccnc2)cc1`, the AC50 was 17.8 µM (active).
Consider `C[C@@]12CCC(=O)C=C1CC[C@H]1[C@@H]2[C@@H](O)C[C@]2(C)[C@@H]1CC[C@@]2(O)C(=O)COC(=O)C1CCCC1`, for which the “activity, negative = inhibition” value was -27.7% [at 11.4 µM].
The same measure, in the same setting: with `CCCNC(=O)c1c(C)cc(=O)oc1C` the figure was 3.91%; with `CC1=C[N+](=O)c2ccccc2[N+]1=O`, 5.82% [at 11.4 µM].
`Cc1ccccc1C(=O)NC(=S)NCC(=O)c1ccccc1`: the AC50 is 4.47 µM (active).
For the compound `O=C(c1cnccn1)N1CCC[C@@]2(CCN(C(c3ccccc3)c3ccccc3)C2)C1`, the “activity, negative = inhibition” value was -31.3%.

Source of the values: PubChem BioAssay AID1851 (National Center for Advancing Translational Sciences (NCATS), 2009).
